# Assay results as given in PubChem BioAssay (NCATS).
# Several values for one entry are separate records, joined by “and”; a condition that tells them apart may be missing. Identical values can stand only once. Inconclusive results are not listed. A call without a number means that no potency is given here. Activity calls are given as the source filed them. Unless noted, calls follow the shape of the dose curve; as a rule, active = well fitted curve in the direction sought with a large enough effect; inconclusive = small, poorly fitted or top-dose-only effect, or another doubt; inactive = no such curve, though single readings can be large; an effect the other way counts as inactive or inconclusive.
# Tests used:
# [1] = molecular target: alpha-glucosidase (Oryza sativa, rice) (UniProt Q653V4); experiment: Counterscreen for Glucocerebrosidase Inhibitors: qHTS Assay for Rice alpha-Glucosidase at pH 5.0 (AID 997)
# Summary of the method: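 Endpoint fluorogenic assay at pH 5.0: compounds (0.7 nM to 77 uM) titrated against 4 nM rice enzyme and 400 uM 4-MU-alpha-glucoside for 20 min at room temperature; NaOH/glycine stop, read ex 365/em 440 nm, Hill-fitted AC50.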
# [2] = molecular target: Alpha-galactosidase (Coffea arabica) (UniProt Q42656); experiment: Counterscreen for Glucocerebrosidase Inhibitors: qHTS Assay for Coffee Bean alpha-Galactosidase at pH 5.9 (AID 998)
# Sequence of Alpha-galactosidase (Coffea arabica) (Q42656 whole entry, looked up): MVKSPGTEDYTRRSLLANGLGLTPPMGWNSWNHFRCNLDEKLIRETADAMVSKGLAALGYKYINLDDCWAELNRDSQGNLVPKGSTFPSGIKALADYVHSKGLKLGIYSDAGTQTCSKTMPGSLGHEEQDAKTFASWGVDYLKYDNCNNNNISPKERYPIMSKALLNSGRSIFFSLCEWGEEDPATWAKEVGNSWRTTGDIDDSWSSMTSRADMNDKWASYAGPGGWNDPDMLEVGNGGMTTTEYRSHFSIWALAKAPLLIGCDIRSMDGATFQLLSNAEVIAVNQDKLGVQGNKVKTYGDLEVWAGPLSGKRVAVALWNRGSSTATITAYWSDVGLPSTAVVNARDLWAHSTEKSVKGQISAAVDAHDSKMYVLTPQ
# Summary of the method: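 Enzyme 2 nM + cpd (0.7 nM–77 uM titration) + 4-MU-alpha-Gal 80 uM, pH 5.9 citrate/Tween-20, RT 20 min, NaOH/glycine stop pH 10, fluor 365/440. Normalized to no-enzyme and full-activity controls; Hill-fit AC50.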
# [3] = Validation of Assay for Modulators of Lamin A Splicing (AID 1459; active = well fitted curve in the direction sought with a large enough effect in the signal ratio; the % refers to the signal ratio;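 also: cells exposed to compound for two days before reading; ratio rise marks activators and ratio drop marks inhibitors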)
# Summary of the method: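 S3 HeLa cells stably expressing a lamin A-EGFP splicing minigene and DsRed2 were seeded at 600 cells/well in Opti-MEM with 2% FBS, pin-dosed, and incubated 48 hrs at 37 °C, 5% CO2. Laser-scanning cytometry (488 nm) gave GFP/RFP total intensity ratio.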
# [4] = qHTS Assay for Lipid Storage Modulators (AID 1519; calls by dose curve); conditions: Drosophila S3 cells, BODIPY lipid droplet/cell ratio, laser cytometry, cells loaded with oleic acid; for activity change, negative = inhibition: at 57.5 µM (top of the series)
# Summary of the method: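 Cells seeded at 5,000 per well were treated with compounds over a concentration series and loaded with oleic acid (400 uM, as added). Lipid droplet fluorescence (488 nm excitation, 500-530 nm channel) was read by laser-scanning cytometry and normalized to 20 uM Triacsin C.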
# [5] = molecular target: DNA repair nuclease/redox regulator APEX1 (Homo sapiens) (UniProt P27695); experiment: qHTS Validation Assay for Inhibitors of the Human Apurinic/apyrimidinic Endonuclease 1 (APE1) (AID 1705;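 also: TAMRA fluorescence gain over two minutes as APE1 cuts a quenched THF abasic duplex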)
# Sequence of DNA repair nuclease/redox regulator APEX1 (Homo sapiens) (P27695 whole entry, looked up): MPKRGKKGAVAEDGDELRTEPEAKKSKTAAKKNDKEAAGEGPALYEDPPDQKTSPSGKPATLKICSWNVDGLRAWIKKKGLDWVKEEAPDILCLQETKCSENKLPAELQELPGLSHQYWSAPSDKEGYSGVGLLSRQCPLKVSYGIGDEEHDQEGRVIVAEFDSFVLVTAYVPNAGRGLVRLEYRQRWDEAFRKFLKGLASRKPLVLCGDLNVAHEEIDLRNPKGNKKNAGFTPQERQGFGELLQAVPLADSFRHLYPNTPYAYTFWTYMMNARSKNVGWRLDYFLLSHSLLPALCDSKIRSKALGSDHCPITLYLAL
# Summary of the method: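 Human APE1 was preincubated with compound for 15 min at room temperature, then 50 nM (final) THF-abasic double-stranded DNA substrate bearing 5'-TAMRA and 3'-BHQ-2 was added. Incision-driven fluorescence rise (ex 525/em 598 nm) was read kinetically.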
# [6] = Counterscreen for APE1 Inhibitors: Fluorescent Dye Displacement Validation Assay (AID 1707)
# Summary of the method: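 Reaction mixture of 250 nM Thiazole Orange and 50 nM double-stranded abasic-site DNA was dispensed, compounds were pin-transferred, and fluorescence was read at endpoint (480 nm ex, 540 nm em). Reduced fluorescence indicated dye displacement by DNA binding.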
# [7] = molecular target: Endonuclease 4 (Escherichia coli (strain K12)) (UniProt P0A6C1); experiment: Counterscreen for APE1 Inhibitors: qHTS Validation Assay for Inhibitors of Endonuclease IV (AID 1708)
# Summary of the method: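 Read-out: fluorescence rise (ex 525/em 598 nm) from incision of a TAMRA/BHQ-2 double-stranded THF abasic-site substrate (50 nM), measured kinetically; third-minus-first read difference gave reaction progress. Enzyme 2 nM.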
# [8] = qHTS for differential inhibitors of proliferation of Plasmodium falciparum line 7G8 (AID 1815);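 also: parasite growth measured after three days of incubation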; also: potency is read from the fitted curve at half-maximal effect
# [9] = qHTS for differential inhibitors of proliferation of Plasmodium falciparum line GB4 (AID 1816); conditions: Potency: Plasmodium falciparum GB4 proliferation inhibition;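 also: parasite growth measured after 72 h incubation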; also: potency is read from the fitted curve at half-maximal effect
# [10] = measured here: cell count channel max response
# [11] = measured here: lipid channel max response
Compound,outcome [1],outcome [2],outcome [3],"activity change, negative = inhibition [4]","max response [4, 10]","max response [4, 11]",Potency [5],Potency [6],Potency [7],Potency [8],Potency [9]
CNCCc1c[nH]c2ccc(O)cc12,inactive,inactive,inactive,1.79% (inactive) and 0.655% (inactive),5.25% and 4.7%,5.9% and 3.87%,inactive,inactive,inactive,inactive,inactive
CN1C2CCC1CC(OC(=O)c1cc(Cl)cc(Cl)c1)C2 (centres undefined),,,inactive,-1.85% (inactive),-22.1%,-22.4%,inactive,,inactive,6.31 µM (active),12.6 µM (active)
C#CCOC(=O)C1=CCCN(C)C1,inactive,inactive,inactive,6% (inactive),13.4%,20.6%,inactive,inactive,,,
S=C(NC1CCCCC1)N1CCC(c2cnc[nH]2)CC1,inactive,inactive,inactive,0.457% (inactive),8.5%,6.88%,inactive,,,inactive,
O=C(O)[C@@H]1CCN1,,,inactive,1.64% (inactive),-13.5%,-13.6%,inactive,,inactive,inactive,inactive
O=C(O)CC[N+](=O)[O-],inactive,inactive,inactive,1.53% (inactive) and -0.853% (inactive),11.6% and 14.1%,18.9% and 15.4%,inactive,,inactive,inactive,inactive
CC[C@@H]1C(=O)OC[C@@H]1Cc1cncn1C,,,inactive,-0.176% (inactive) and -1.27% (inactive),23.8% and 24.9%,22.1% and 21.9%,inactive,,inactive,inactive,inactive
COc1cc(C(O)CN)ccc1O (centres undefined),,,inactive,,,,inactive,inactive,inactive,inactive,inactive
NC1CCc2cc(O)c(O)cc2C1 (centres undefined),,,inactive,-0.984% (inactive),-18.2%,-19.2%,inactive,,inactive,inactive,
NC(=NCCC[C@H](N)C(=O)O)N[N+](=O)[O-],inactive,inactive,inactive,0.0348% (inactive),-0.432%,0.435%,inactive,,inactive,inactive,inactive
